Measurements from PubChem BioAssay (NCATS).
Several values for one entry are separate records, joined by “and”; a condition that tells them apart may be missing. Equal values may be shown once. Records with an inconclusive call do not appear. Activity calls are given as the source filed them. Unless noted, calls follow the shape of the dose curve; as a rule, active = well fitted curve in the direction sought with a large enough effect; inconclusive = small, poorly fitted or top-dose-only effect, or another doubt; inactive = no such curve, though single readings can be large; an effect the other way counts as inactive or inconclusive.

Columns and labels:
[1] = Cell Viability - Jurkat (AID 426;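 active = dose-dependent loss of cell ATP signal giving a full or clear fitted curve, ranked by lower potency value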;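 also: potency is read from the fitted curve at half-maximal effect; cells exposed to compound for 40 hours at 37 °C before ATP read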); conditions: qHTS
In short: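 Cytotoxicity taken as drop in cellular ATP (CellTiter-Glo luminescence, 20 min room temperature) after 40 hr, 37C treatment of 5000 Jurkat Clone E6-1 cells per well; concentration-response fitted with Hill equation for AC50.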

[2] = Cell Viability - HepG2 (AID 433; calls by dose curve;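 also: potency is read from the fitted curve at half-maximal effect; cells exposed to compound for 40 hours; potency for ATP loss meaning cytotoxicity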); conditions: qHTS
In short: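 HepG2 cells, 1500 per well, treated 40 hr at 37 °C in complete medium; viability from intracellular ATP by CellTiter-Glo luminescence. Normalized to DMSO and 100 uM tamoxifen; AC50 from Hill fit of qHTS concentration-response.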

[3] = Cell Viability - HUV-EC-C (AID 542); conditions: HUV-EC-C endothelial cell viability, qHTS; series mostly up to 92.2 µM;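 also: cells exposed to compound for 40 hours; % is scaled to controls: 0 for no effect and ±100 for the full control effect; nearly all actives have a fitted effect of over 35% in size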
In short: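 CellTiter-Glo luminescence measured ATP loss in HUV-EC-C cells (1000/well) after 40 hr compound exposure at 37 °C, in complete culture medium. Concentration-response data were Hill-fitted to give AC50.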

[4] = Cell Viability - H-4-II-E (AID 543); conditions: H-4-II-E rat hepatoma viability; series mostly up to 92.2 µM;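 also: cells exposed to compound for 40 hours; % is scaled to controls: 0 for no effect and ±100 for the full control effect; nearly all actives have a fitted effect of over 35% in size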
In short: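 CellTiter-Glo luminescence (intracellular ATP) measured after 40 h compound exposure at 37 °C in H-4-II-E rat hepatoma cells seeded at 1500/well. Values are AC50s fitted with the standard Hill equation.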

[5] = Cellular Toxicity (caspase-3) Jurkat (AID 655); conditions: Jurkat caspase-3 activation, luminescence, DMSO = 0%, tamoxifen = 100%; at 92.2 µM (top of the series);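 also: cells exposed to compound for 16 h at 37 °C before reading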
In short: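 Jurkat cells (5000/well) in complete medium exposed 16 h at 37 C; caspase-3/7 activity read by Caspase-Glo luminescence after 20 min at room temperature. Normalized to DMSO and 100 uM tamoxifen; AC50 from Hill fits.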

[6] = Cell Viability - LYMP2-007 (AID 979); conditions: LYMP2-007 lymphoblastoid cell viability; series mostly up to 92.2 µM;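 also: cells exposed to compound for 24 h before reading; 0% = DMSO only and the negative end = 92 µM tetraoctylammonium bromide; nearly all actives have a fitted effect of over 60% in size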
In short: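 AC50 values come from Hill-equation fits of luminescent intracellular ATP (CellTiter-Glo, 30 min, room temperature) following 24 h compound exposure at 37 C. Cells: LYMP2-007 lymphoblastoid line, 2500 per well, in complete culture medium.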

[7] = Cell Viability - LYMP2-010 (AID 981); conditions: LYMP2-010 lymphoblastoid cell viability, qHTS; series mostly up to 92.2 µM; also: % is scaled to controls: 0 for no effect and ±100 for the full control effect; nearly all actives have a fitted effect of over 55% in size
In short: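 CellTiter-Glo ATP luminescence measured cytotoxicity after 24 h compound exposure at 37 C. LYMP2-010 cells were seeded at 2500/well, with tetraoctylammonium bromide as control; concentration-response curves gave AC50 values by the Hill equation.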

[8] = Cell Viability - LYMP2-012 (AID 982); conditions: LYMP2-012 lymphoblastoid cell viability qHTS; series mostly up to 92.2 µM;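 also: cellular ATP by luciferase luminescence where a drop means cytotoxicity; cells exposed to compound for one day before reading; 0% = DMSO only and full loss = 92 µM tetraoctylammonium bromide; nearly all actives have a fitted effect of over 55% in size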
[9] = Cell Viability - LYMP2-014 (AID 983); conditions: LYMP2-014 lymphoblastoid cells, viability qHTS; series mostly up to 92.2 µM;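 also: plate controls were DMSO only for no effect and 92 µM tetraoctylammonium bromide for full effect; nearly all actives have a fitted effect of over 50% in size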
In short: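 Intracellular ATP loss, read by luciferase luminescence, measures acute cytotoxicity after 24 h compound exposure of lymphoblastoid LYMP2-014 cells (2500/well, 37 C). Concentration-response data fitted to the Hill equation for AC50.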

[10] = Cell Viability - LYMP2-016 (AID 984); conditions: LYMP2-016 lymphoblastoid cell viability, qHTS; series mostly up to 92.2 µM; also: % is scaled to controls: 0 for no effect and ±100 for the full control effect; nearly all actives have a fitted effect of over 55% in size
In short: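 Human lymphoblastoid LYMP2-016 cells, 2500 per well, treated with compounds for 24 h at 37 C. Viability read as intracellular ATP by CellTiter-Glo luminescence after 30 min at room temperature; AC50 from Hill fits of concentration-response.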

[11] = Cell Viability - LYMP2-018 (AID 985); conditions: LYMP2-018 lymphoblastoid cells, viability (qHTS); series mostly up to 92.2 µM;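 also: plate controls were DMSO only for no effect and tetraoctylammonium bromide at 92 µM for full effect; nearly all actives have a fitted effect of over 50% in size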
In short: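 Viability read as CellTiter-Glo luminescence (cellular ATP) after 24 hr compound exposure at 37 C of 2500 LYMP2-018 lymphoblastoid cells/well, pre-plated 5 hr. Hill-equation modelling gave AC50.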

[12] = Cell Viability - LYMP2-020 (AID 986); conditions: series mostly up to 92.2 µM;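 also: plate controls were DMSO only for no effect and tetraoctylammonium bromide at 92 µM for full effect; nearly all actives have a fitted effect of over 55% in size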
In short: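 Cytotoxicity in qHTS format: luminescent ATP readout from CellTiter-Glo after 24 h compound exposure at 37 C in complete medium. LYMP2-020 lymphoblastoid cells were seeded at 2500/well; concentration-response data fitted to the Hill equation for AC50.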

[13] = Cell Viability - LYMP2-022 (AID 987); conditions: LYMP2-022 lymphoblastoid cell viability; series mostly up to 92.2 µM
In short: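 Cytotoxicity read as decreased cellular ATP (CellTiter-Glo luminescence, 30 min room temperature) after 24 hours compound exposure of 2500 lymphoblastoid LYMP2-022 cells/well at 37 C. Concentration-response data fitted with standard Hill equation for AC50.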

[14] = Cell Viability - LYMP2-024 (AID 988); conditions: LYMP2-024 lymphoblastoid cell viability; series mostly up to 92.2 µM;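 also: plate controls were DMSO only for no effect and 92 µM tetraoctylammonium bromide for full effect; nearly all actives have a fitted effect of over 60% in size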
In short: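 Cytotoxicity was taken as a decrease in ATP (CellTiter-Glo luminescence) after 24 hr compound exposure at 37 C of LYMP2-024 lymphoblastoid cells, 2500 cells/well. Concentration-response data were fitted to the Hill equation to give AC50.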

[15] = Cell Viability - LYMP2-026 (AID 989); conditions: LYMP2-026 lymphoblastoid cell viability, qHTS; series mostly up to 92.2 µM; also: % is scaled to controls: 0 for no effect and ±100 for the full control effect; nearly all actives have a fitted effect of over 50% in size
In short: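 Cytotoxicity read as ATP-dependent luminescence (CellTiter-Glo, 30 min room temperature) after 24 h compound treatment at 37 C. LYMP2-026 lymphoblastoid line seeded at 2500 cells/well; AC50 derived by standard Hill equation.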

[16] = Cell Viability - LYMP1-002 - Assay at 24 hr (AID 993); conditions: LYMP1-002 lymphoblastoid cells viability; series mostly up to 92.2 µM; also: % is scaled to controls: 0 for no effect and ±100 for the full control effect
In short: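 qHTS cytotoxicity at 24 h: CellTiter-Glo ATP luminescence in lymphoblastoid line LYMP1-002 incubated with compound at 37 °C. Concentration-response modeled with the Hill equation for AC50; tetraoctylammonium bromide served as positive control.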

[17] = qHTS assay for small molecule agonists of retinoid X receptor alpha signaling (AID 588544; calls by dose curve;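 as to activation: 0% = DMSO basal wells and 100% = reference agonist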); conditions: HEK293T RXRa-UAS-bla, beta-lactamase reporter, 18 h; 530 nm emission
[18] = target: Retinoic acid receptor RXR-alpha (Homo sapiens) (UniProt P19793); test: as above; conditions: HEK293T RXRa-UAS-bla, beta-lactamase reporter, 18 h; series mostly up to 76.7 µM
Chain of Retinoic acid receptor RXR-alpha (Homo sapiens) (P19793 whole entry, looked up): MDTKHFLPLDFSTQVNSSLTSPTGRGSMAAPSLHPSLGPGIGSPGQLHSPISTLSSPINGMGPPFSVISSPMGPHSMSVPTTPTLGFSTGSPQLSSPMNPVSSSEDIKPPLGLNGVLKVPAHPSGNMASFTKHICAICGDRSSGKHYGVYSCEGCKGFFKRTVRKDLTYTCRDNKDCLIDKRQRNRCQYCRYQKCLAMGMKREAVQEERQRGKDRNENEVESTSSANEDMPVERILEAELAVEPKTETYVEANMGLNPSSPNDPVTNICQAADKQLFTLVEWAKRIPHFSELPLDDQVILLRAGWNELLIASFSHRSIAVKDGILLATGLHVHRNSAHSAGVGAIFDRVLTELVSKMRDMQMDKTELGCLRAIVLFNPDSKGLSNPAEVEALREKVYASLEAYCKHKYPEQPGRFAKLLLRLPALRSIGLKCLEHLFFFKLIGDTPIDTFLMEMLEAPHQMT

[19] = target: Thyroid hormone receptor beta (Homo sapiens) (UniProt P10828); test: qHTS assay for small molecule agonists of thyroid hormone receptor beta signaling (AID 588545; calls by dose curve;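 also: 0% = DMSO only and 100% = 10 nM T3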); conditions: TR-UAS-bla GripTite HEK 293, beta-lactamase ratio, agonist mode, 18 h, percent of T3 response, DMSO as zero; series mostly up to 76.7 µM
Chain of Thyroid hormone receptor beta (Homo sapiens) (P10828 whole entry, looked up): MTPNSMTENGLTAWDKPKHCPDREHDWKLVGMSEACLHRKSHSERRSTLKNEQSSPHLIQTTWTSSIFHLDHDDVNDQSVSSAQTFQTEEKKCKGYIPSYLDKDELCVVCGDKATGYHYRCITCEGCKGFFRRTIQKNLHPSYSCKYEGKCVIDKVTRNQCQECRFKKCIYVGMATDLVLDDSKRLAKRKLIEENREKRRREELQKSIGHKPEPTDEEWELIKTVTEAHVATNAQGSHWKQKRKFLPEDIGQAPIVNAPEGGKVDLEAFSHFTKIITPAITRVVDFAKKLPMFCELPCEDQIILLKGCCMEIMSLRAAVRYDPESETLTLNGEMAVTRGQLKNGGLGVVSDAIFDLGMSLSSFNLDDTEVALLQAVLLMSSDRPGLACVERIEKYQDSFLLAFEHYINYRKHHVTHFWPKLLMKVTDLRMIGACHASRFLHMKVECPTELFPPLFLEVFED
In short: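 TR-UAS-bla GripTite HEK 293 cells (2500/well, medium with 2% charcoal/dextran FBS) were treated in agonist mode for 18 h at 37 C, titrated. Beta-lactamase was read by CCF4 ratio after 2 h; normalized to 10 nM T3 (100%) and DMSO, Hill-fitted for EC50 and efficacy.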

[20] = target: Voltage-gated inwardly rectifying potassium channel KCNH2 (Homo sapiens) (UniProt Q12809); test: qHTS Assay for Small Molecule Inhibitors of the Human hERG Channel Activity (AID 588834); conditions: U2OS BacMam hERG, FluxOR thallium flux fluorescence; series mostly up to 92.2 µM;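 also: top concentration of the series differs between compounds; % is scaled to controls: 0 for no effect and ±100 for the full control effect; lower thallium flux fluorescence means stronger hERG block; nearly all actives have a fitted effect of over 50% in size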
Chain of Voltage-gated inwardly rectifying potassium channel KCNH2 (Homo sapiens) (Q12809 whole entry, looked up): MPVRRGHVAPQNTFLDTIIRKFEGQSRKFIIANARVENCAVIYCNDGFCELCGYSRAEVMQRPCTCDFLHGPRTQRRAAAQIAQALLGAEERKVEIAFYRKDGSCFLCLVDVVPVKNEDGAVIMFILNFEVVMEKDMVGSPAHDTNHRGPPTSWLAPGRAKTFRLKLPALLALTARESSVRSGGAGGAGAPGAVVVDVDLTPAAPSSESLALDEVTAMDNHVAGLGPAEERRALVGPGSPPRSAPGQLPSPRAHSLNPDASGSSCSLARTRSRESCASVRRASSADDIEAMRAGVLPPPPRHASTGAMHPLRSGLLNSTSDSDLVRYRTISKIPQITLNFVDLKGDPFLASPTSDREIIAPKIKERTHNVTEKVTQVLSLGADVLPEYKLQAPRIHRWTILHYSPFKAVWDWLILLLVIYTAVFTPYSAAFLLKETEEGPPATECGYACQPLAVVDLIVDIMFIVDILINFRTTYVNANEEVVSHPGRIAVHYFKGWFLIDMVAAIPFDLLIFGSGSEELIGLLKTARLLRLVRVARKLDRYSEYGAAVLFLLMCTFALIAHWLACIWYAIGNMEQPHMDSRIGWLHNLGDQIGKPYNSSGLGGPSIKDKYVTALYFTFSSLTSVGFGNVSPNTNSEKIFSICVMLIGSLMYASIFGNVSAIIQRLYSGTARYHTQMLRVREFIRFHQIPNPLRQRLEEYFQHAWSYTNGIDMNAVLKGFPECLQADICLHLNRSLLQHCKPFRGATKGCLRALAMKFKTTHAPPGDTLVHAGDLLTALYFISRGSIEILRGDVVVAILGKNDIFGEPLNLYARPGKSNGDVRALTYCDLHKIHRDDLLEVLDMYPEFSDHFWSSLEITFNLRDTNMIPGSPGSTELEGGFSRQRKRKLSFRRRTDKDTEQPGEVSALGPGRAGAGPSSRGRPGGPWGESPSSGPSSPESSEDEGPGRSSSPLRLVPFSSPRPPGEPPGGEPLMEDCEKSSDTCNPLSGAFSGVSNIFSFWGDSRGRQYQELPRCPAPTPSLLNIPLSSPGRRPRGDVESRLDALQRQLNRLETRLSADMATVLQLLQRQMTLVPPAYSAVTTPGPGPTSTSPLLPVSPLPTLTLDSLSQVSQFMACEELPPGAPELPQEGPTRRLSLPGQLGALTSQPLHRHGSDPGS
In short: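 Thallium serves as surrogate for K+ influx through BacMam-delivered hERG in U2OS cells. Compounds are added for about 10 minutes after dye loading; stimulation buffer then starts flux, monitored kinetically on FDSS.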

O=C1CCc2ccccc2O1
inactive: Potency [1] > 92 µM | Potency [2] > 92 µM | outcome [3] | Potency [4] | caspase-3 activation [5] 1.5% | Potency [6] | Potency [7] | Potency [8] | Potency [9] | Potency [10] | Potency [11] | Potency [12] | Potency [13] | Potency [14] | Potency [15] | Potency [16] | outcome [18] | outcome [19] | Potency [20]
-3.26%: max response [17]

c1ccc2scnc2c1
-4.98%: max response [17]
inactive: Potency [1] > 92 µM | Potency [2] > 92 µM | outcome [3] | Potency [4] | caspase-3 activation [5] -0.459% | Potency [6] | Potency [7] | Potency [8] | Potency [9] | Potency [10] | Potency [11] | Potency [12] | Potency [13] | Potency [14] | Potency [15] | Potency [16] | outcome [18] | outcome [19] | Potency [20]

O=S(=O)(O)c1ccccc1
inactive: Potency [1] > 92 µM | Potency [2] > 92 µM | outcome [3] | Potency [4] | caspase-3 activation [5] 0.148% | Potency [6] | Potency [7] | Potency [8] | Potency [9] | Potency [10] | Potency [11] | Potency [12] | Potency [13] | Potency [14] | Potency [15] | Potency [16] | outcome [18] | outcome [19] | Potency [20]
0.332%: max response [17]

O[C@@H]([C@H](O)[C@@H](O)CBr)[C@@H](O)CBr
-11.8%: max response [17]
inactive: Potency [1] > 92 µM | Potency [2] > 92 µM | outcome [3] | Potency [4] | caspase-3 activation [5] 0.213% | Potency [6] | Potency [7] | Potency [8] | Potency [9] | Potency [10] | Potency [11] | Potency [12] | Potency [13] | Potency [14] | Potency [15] | Potency [16] | outcome [18] | outcome [19] | Potency [20]

CC1(C)S[C@@H]2[C@H](NC(=O)COc3ccccc3)C(=O)N2[C@H]1C(=O)O
-5.75%: max response [17]
inactive: outcome [18] | outcome [19]

O=C(O)c1ccccc1C(c1ccc(O)cc1)c1ccc(O)cc1
-8.41% and -22.6%: max response [17]
inactive: Potency [1] > 92 µM | Potency [2] > 92 µM | outcome [3] | Potency [4] | caspase-3 activation [5] 1.36% | Potency [6] | Potency [7] | Potency [8] | Potency [9] | Potency [10] | Potency [11] | Potency [12] | Potency [13] | Potency [14] | Potency [15] | Potency [16] | outcome [18] | outcome [19] | Potency [20]

CCO[Si](CCCN)(OCC)OCC
12.6% and -3.12%: max response [17]
inactive: Potency [1] > 92 µM | Potency [2] > 92 µM | outcome [3] | Potency [4] | caspase-3 activation [5] 1.79% | Potency [6] | Potency [7] | Potency [8] | Potency [9] | Potency [10] | Potency [11] | Potency [12] | Potency [13] | Potency [14] | Potency [15] | Potency [16] | outcome [18] | Potency [20]

COC(=O)c1ccc(C)cc1
inactive: Potency [1] > 92 µM | Potency [2] > 92 µM | outcome [3] | Potency [4] | caspase-3 activation [5] 0.483% | Potency [6] | Potency [7] | Potency [8] | Potency [9] | Potency [10] | Potency [11] | Potency [12] | Potency [13] | Potency [14] | Potency [15] | Potency [16] | outcome [18] | outcome [19] | Potency [20]
8.76% and -8.45%: max response [17]

CC1=CC(C)(C)Nc2ccccc21
inactive: Potency [1] > 92 µM | Potency [2] > 92 µM | outcome [3] | Potency [4] | caspase-3 activation [5] -0.184% and 0.591% | Potency [6] | Potency [7] | Potency [8] | Potency [9] | Potency [10] | Potency [11] | Potency [12] | Potency [13] | Potency [14] | Potency [15] | Potency [16] | outcome [18] | outcome [19] | Potency [20]
-19.9% and -2.04%: max response [17]

CCCCOCCO
inactive: Potency [1] > 92 µM | Potency [2] > 92 µM | outcome [3] | Potency [4] | caspase-3 activation [5] 0.121% and 0.365% | Potency [6] | Potency [7] | Potency [8] | Potency [9] | Potency [10] | Potency [11] | Potency [12] | Potency [13] | Potency [14] | Potency [15] | Potency [16] | outcome [18] | outcome [19] | Potency [20]
-6.03% and -11.6% and -17.6%: max response [17]

COC(=O)c1ccc(C=O)cc1
2.75% and 4.18%: max response [17]
inactive: Potency [1] > 92 µM | Potency [2] > 92 µM | outcome [3] | Potency [4] | caspase-3 activation [5] 13.7% | Potency [6] | Potency [7] | Potency [8] | Potency [9] | Potency [10] | Potency [11] | Potency [12] | Potency [13] | Potency [14] | Potency [15] | Potency [16] | outcome [18] | outcome [19] | Potency [20]

Clc1cc(Cl)c(Cl)c(Cl)c1Cl
-1.44% and -10.6%: max response [17]
inactive: Potency [1] > 92 µM | Potency [2] > 92 µM | outcome [3] | Potency [4] | caspase-3 activation [5] 1.31% | Potency [6] | Potency [7] | Potency [8] | Potency [9] | Potency [10] | Potency [11] | Potency [12] | Potency [13] | Potency [14] | Potency [15] | Potency [16] | outcome [18] | outcome [19] | Potency [20]
